Potency data for 37 compounds are collected here from PubChem BioAssay (NCATS).

For assay [1], the target named is Aldehyde dehydrogenase, mitochondrial (Homo sapiens) (UniProt P05091). Nature of the assay: qHTS for Inhibitors of the Aldehyde Dehydrogenase Family (ALDH2) Primary screen (AID 2061308). Also: nearly all actives have a fitted effect of over 55% in size. The settings on record: ALDH2 enzyme inhibition qHTS, 1536-well; series mostly up to 56 µM. In general terms: In qHTS, concentration-response curves come from the screen itself.
Assay [2] has as its target Retinaldehyde dehydrogenase 3 (Homo sapiens) (UniProt P47895). Nature of the assay: qHTS for Inhibitors of the Aldehyde Dehydrogenase Family (ALDH1A3) Primary screen (AID 2061315). The settings on record: ALDH inhibition qHTS; series mostly up to 56 µM.

Results filed as inconclusive are left out. A call without a number means that no potency is given here. The source made the active and inactive calls. Calls follow the shape of the dose curve; as a rule, active = well fitted curve in the direction sought with a large enough effect; inconclusive = small, poorly fitted or top-dose-only effect, or another doubt; inactive = no such curve, though single readings can be large; an effect the other way counts as inactive or inconclusive.

For the compound `C[C@H](C/C=C/C(C)(C)O)[C@H]1CC[C@@]2(C)[C@@H]3[C@@H](O[C@@H]4O[C@H](CO)[C@@H](O)[C@H](O)[C@H]4O)C=C4C(CC[C@H](O)C4(C)C)[C@]3(C=O)CC[C@]12C` (some centres undefined), the Potency result in assay [1] and in assay [2] was “inactive” throughout.

As to `Cc1cc(C)nc(NC(=S)N2CCN(c3nccc4ccccc34)CC2)c1`, the Potency result in assay [1] and in assay [2] was “inactive” throughout.

Turning to `O=C(Nc1nc(-c2ccccc2)cs1)c1ccncc1NS(=O)(=O)c1cccs1`, the Potency entry in assay [1] and in assay [2] was “inactive” each time.

`FC(F)(F)c1ccc(-c2nc(NCc3ccc(-c4ccnc(C(F)(F)F)c4)cc3)c3ccccc3n2)cc1`: the Potency result in assay [1] and in assay [2] was “inactive” each time.

As for `Cc1ccccc1C(=O)N1CCc2cc(-c3nc(NC(=O)c4ccc5c(c4)OCO5)sc3C)ccc21`, the Potency result in assay [1] and in assay [2] was “inactive” throughout.

With `Cc1cc2c(s1)c1cnn(Cc3cc(F)cc(F)c3)c(=O)c1n2C`, the Potency entry in assay [1] and in assay [2] was “inactive” in each case.

With `COc1cccc(OC)c1C1=Nn2c(nnc2-c2ccccc2O)SC1`, the Potency entry in assay [1] and in assay [2] was “inactive” in each case.

`Cc1cc(C)c(-c2nnc(NC(=O)Nc3ccc4ccccc4c3)s2)c(C)c1`: the Potency entry in assay [1] and in assay [2] was “inactive” each time.

Turning to `c1cncc(CNc2ncnc3ccc(-c4ccc5c(c4)OCCO5)cc23)c1`, the Potency entry in assay [1] and in assay [2] was “inactive” in each case.

For the compound `CN(Cc1nccs1)c1ncnc2ccc(-c3ccc4c(c3)OCO4)cc12`, the Potency entry in assay [1] and in assay [2] was “inactive” throughout.

Consider `Cc1cc(C)n2ncc(C(=O)Nc3ccc(Cl)c(Cl)c3)c2n1`, for which the Potency result in assay [1] and in assay [2] was “inactive” in each case.

As to `COc1ccc(OCc2nnc3n2N=C(c2ccccc2)CS3)cc1`, the Potency entry in assay [1] and in assay [2] was “inactive” in each case.

For `Cc1ccc(CNc2ncnc3ccc(-c4ccc5c(c4)OCO5)cc23)o1`, the Potency result in assay [1] and in assay [2] was “inactive” in each case.

With `N#Cc1nc(Nc2cccc(-c3ccccc3)c2)nc(NC2CCCC2)n1`, the Potency entry in assay [1] and in assay [2] was “inactive” throughout.

In the case of `O=S(=O)(Nc1cccc2ccccc12)c1ccc(NCc2ccc(Br)cc2O)cc1`, the Potency result in assay [1] and in assay [2] was “inactive” in each case.

On to `O=Cc1ccc(N2CCN(S(=O)(=O)c3ccc4c(c3)CC(=O)N4)CC2)cc1`, for which the Potency entry in assay [1] and in assay [2] was “inactive” each time.

Turning to `Cc1ccnc(NC(=S)Nc2cccc([S+](=O)([O-])Nc3ccccc3F)c2)c1`, the Potency result in assay [1] and in assay [2] was “inactive” throughout.

Take `Cc1ccc(NS(=O)(=O)c2cc3c(cc2-c2cn[nH]c2)NC(=O)CO3)cc1C`: the Potency entry in assay [1] and in assay [2] was “inactive” throughout.

In the case of `Cc1ccccc1S(=O)(=O)N1CCc2cc(-c3nc(NC(=O)Cc4ccc5c(c4)OCO5)sc3C)ccc21`, the Potency result in assay [1] and in assay [2] was “inactive” each time.

Take `Cc1ccc(NS(=O)(=O)c2cc3c(cc2Cl)NC(=O)CO3)cc1C`: the Potency entry in assay [1] and in assay [2] was “inactive” throughout.

Consider `COc1ccc(-c2nnc3n2N=C(c2ccccc2OC)CS3)cc1OC`, for which the Potency entry in assay [1] and in assay [2] was “inactive” in each case.

For `CCCn1c(C)nc2c(NC3CCN(Cc4ccccc4)C3)nc(C)nc21` (centres undefined), the Potency entry in assay [1] and in assay [2] was “inactive” each time.

Consider `Cc1cc2c(s1)c1cnn(Cc3ccc(C(C)C)cc3)c(=O)c1n2C`, for which the Potency entry in assay [1] and in assay [2] was “inactive” each time.

Turning to `Cc1ccc(S(=O)(=O)Nc2cnccc2C(=O)Nc2nc(-c3ccc(Cl)cc3)cs2)cc1`, the Potency result in assay [1] and in assay [2] was “inactive” throughout.

In the case of `C=CC(C)(C)C12CC3C(=O)N4C(CC5(C(C)(C)C=C)c6ccccc6NC45)C(=O)N3C1Nc1ccccc12` (centres undefined), the Potency result in assay [1] and in assay [2] was “inactive” each time.

In the case of `O=C(O)c1ccc(-c2nn3c(=O)cc(N4CCNCC4)nc3s2)cc1`, the Potency entry in assay [1] and in assay [2] was “inactive” each time.

Regarding `C#CCOc1ccc(C(C)=O)cc1-c1nnc2n1N=C(c1ccc(OC)c(O[C@@H]3CCOC3)c1)CS2`, the Potency entry in assay [1] and in assay [2] was “inactive” each time.

`N#Cc1c(-c2ccc(OCCOCCOCCNC(=O)CCCC[C@@H]3SC[C@@H]4NC(=O)N[C@@H]43)cc2)no[n+]1[O-]`: the Potency result in assay [1] and in assay [2] was “inactive” each time.

`Cc1ccc(NC(=O)CN2C(=O)N/C(=C\c3cccn3-c3cccc(-c4nn[nH]n4)c3)C2=O)cc1`: the Potency entry in assay [1] and in assay [2] was “inactive” in each case.

Regarding `CN1CCN(c2cc(-c3cc(O)c4ncccc4c3)ccn2)CC1`, the Potency result in assay [1] and in assay [2] was “inactive” throughout.

Regarding `O=C(Nc1ccc(Cl)c(S(=O)(=O)N2CCOCC2)c1)c1ccc(S(=O)(=O)N2CCOCC2)cc1`, the Potency entry in assay [1] and in assay [2] was “inactive” each time.

For `COc1ccc(C2Nc3ccccc3C(=O)N2Cc2ccco2)cc1` (centres undefined), the Potency entry in assay [1] and in assay [2] was “inactive” each time.

With `Cc1ccc(OCCn2c(CCNC(=O)c3cccc(C#N)c3)nc3ccccc32)cc1`, the Potency result in assay [1] and in assay [2] was “inactive” in each case.

As for `COc1ccc2nc(-c3cccc(OCc4ccccc4)c3)sc2c1`, the Potency result in assay [1] and in assay [2] was “inactive” throughout.

Regarding `COC(=O)c1ccc(O)c2ncc(N(C)C)cc12`, the Potency entry in assay [1] and in assay [2] was “inactive” in each case.

On to `O=C1CCCC2=C1C(c1[nH]ncc1Cl)N=C(Nc1nccs1)N2` (centres undefined), for which the Potency entry in assay [1] and in assay [2] was “inactive” each time.

Turning to `O=S(=O)(c1ccccc1)N1CCN(c2nc(C3CC3)nc3ccccc23)CC1`, the Potency result in assay [1] and in assay [2] was “inactive” in each case.
